Reference: PubChem BioAssay

Experiment: yeast transport mutant growth inhibition pilot in 384-well plates, post-Golgi transport modulator project (AID 636)
Settings: absorbance 615 nm, about 18 h, hits give high values; in the data active = inhibition above about 31%; inactive = the rest

inhibition, inactive:
COC(=O)c1cccc(NC(=O)CN2CCN(Cc3ccccc3)CC2)c1 -5.34%
CN(C)CCC(c1ccc(Br)cc1)c1ccccn1 (centres undefined) -2.73%
CCCn1c(SCC(=O)NC(=O)NCc2ccco2)n[nH]c1=O -2.8%
Cc1ccc(C2=N/C(=C/N3CCOCC3)C(=O)O2)cc1 -2.08%
O=C(NCc1ccco1)c1ccc2c(=O)n(CC3CCCO3)c(=S)[nH]c2c1 (centres undefined) -2.73%
Cc1cc(-c2ccccc2)nnc1NCCN1CCOCC1 1.69%
CN(C)CCOC(=O)C(c1ccccc1)C1(O)CCCC1 (centres undefined) -1.43%
CCOC(=O)N1CCC(NC(=O)Cn2ncc3c4ccccc4n(C)c3c2=O)CC1 -7.43%
COc1cccc(NC(=O)N(Cc2ccco2)C(C)c2cccs2)c1 (centres undefined) -0.52%
C=CCN=C1SCC(=O)N1S(=O)(=O)c1ccc(C)cc1 -4.73%
Cc1ccc(S(=O)(=O)N2CCN(c3nc(C(C)C)c4c(c3C#N)CC(C)(C)OC4)CC2)cc1 -1.22%
O=C(O)Cc1ccc(-c2ccccc2)cc1 -2.21%
Cc1ccc2nc(NC(=O)C3CCCN(S(=O)(=O)c4cccc5nonc45)C3)sc2c1 (centres undefined) -4.34%
O=C(NCCCN1CCCC1=O)C1CCN(S(=O)(=O)N2CCOCC2)CC1 5.41%
CC1CCCC(C)N1CCNC(=O)C1CCN(S(=O)(=O)N2CCCCC2)CC1 (centres undefined) -1.2%
O=C(CSc1nnc(-c2ccccn2)n1Cc1ccccc1)N1CCCC1 -8.67%
C[C@H](CS)C(=O)N1CCC[C@H]1C(=O)O -2.47%
c1ccc(-c2ccc(-c3ccccn3)nn2)nc1 -6.27%
CS(=O)(=O)N(CC(=O)NCc1ccncc1)Cc1ccc(Cl)cc1 -8.36%
O=C(CCn1c(=O)oc2ccccc21)N1CCN(c2ccccc2Cl)CC1 7.3%
CC(C)Oc1cc2oc(=O)c3c(c2cc1Cl)CCC3 -7.4%
CC(=O)C1=C(NC(=O)c2ccccc2F)C[C@@H]2[C@H]1C2(C)C -10.7%
CCOC(=O)Cn1nnnc1CN(Cc1ccc(OC)cc1)Cc1cc2cc(C)ccc2[nH]c1=O -1.33%
Cc1ccc(CN2C(=O)CCC2C(=O)NCCCN2CCCC(C)C2)cc1 (centres undefined) -3.07%
